Data taken from PubChem BioAssay AID602429 (Sanford-Burnham Center for Chemical Genomics, 2012).
About 1,200 (0.33%) of roughly 360,000 compounds were called active. Cut-off read from the data, not from the text of the source: active = inhibition above about 37%; inactive = the rest. For the sample, actives were picked, then their nearest neighbours and some compounds at random.

molecular target: Small ubiquitin-related modifier 1 (Homo sapiens) (UniProt P63165); assay: SUMO1 binding to interaction partners, disruption – biochemical, uHTS, primary screen (AID 602429); conditions: SUMO1 binding to a labelled peptide, TR-FRET, 1 h; at 20 µM; stronger effect = higher value
Sequence (P63165 whole entry, looked up): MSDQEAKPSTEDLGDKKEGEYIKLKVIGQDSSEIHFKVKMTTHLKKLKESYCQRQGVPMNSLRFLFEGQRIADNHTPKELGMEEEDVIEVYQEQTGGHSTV

inhibition, inactive:
CCc1cc2cc(OC)ccc2nc1SCC(=O)Nc1cc(OC)c(OC)cc1C(=O)O 4.88%
CC1CCN(C(=O)COC(=O)c2cc(=O)[nH]c3ccccc23)CC1 -34.7%
O=C(NC1CCCCC1)c1ccc(CNc2c(N3CCOCC3)c(=O)c2=O)cc1 -0.641%
Cc1cc(OCCCC(=O)Nc2cc(S(=O)(=O)N3CCOCC3)ccc2N2CCOCC2)ccc1Cl -3.23%
CCc1nc2ccc(C(=O)N(C)Cc3ccco3)cn2c1N(C)C(=O)Cc1ccccc1 3.29%
Cc1nc([N+](=O)[O-])cn1CC(=O)Nc1ccc2c(c1)OCO2 -6.05%
O=C(COC(=O)c1cccc(Cl)c1)Nc1ccc2[nH]c(=O)[nH]c2c1 3.54%
N#CC1(NC(=O)COC(=O)CSc2ccc(F)cc2)CCCCC1 1.24%
O=C1C2C3C=CC(C4CC34)C2C(=O)N1c1nccs1 (stereo not drawn) 0.623%
Cc1ccc(CCN2CC(C(=O)O)CC2=O)cc1 (stereo not drawn) 0.0169%
CN(Cc1ccco1)S(=O)(=O)c1nnc(NC(=O)c2ccccc2)s1 6.06%
OCCc1ccc(NCCc2ccco2)cc1 4%
COc1ccc(NC(=O)CSc2nnnn2-c2cccc(OC)c2)cc1 -3.25%
CCN1CCCC1CNC(=O)Cn1cnc2ccc(S(=O)(=O)N3CCC(C)CC3)cc2c1=O (stereo not drawn) -2.59%
COc1ccc(-c2oc3ncn(Cc4ccco4)c(=N)c3c2-c2ccc(OC)cc2)cc1 -9.5%
COC(=O)CNC(=O)c1ccc(OC2CCN(C(=O)C3CC3)CC2)cc1 -0.596%
C/C=C\C=C\C(=O)N1CC2(CC(c3cccc(NC(=O)/C(C)=C\C)c3)=NO2)C[C@H]1C(N)=O (stereo partly drawn) -1.81%
COc1cc(Nc2nc3ccc(Cl)cc3n3cnnc23)cc(OC)c1OC -1.84%
CN1C(=O)c2ccccc2C(C(=O)NCCCN2CCCC2)C1c1c[nH]c2ccccc12 (stereo not drawn) 3%
CCN(CC)S(=O)(=O)N1CCC(C(=O)NC(C)CCc2ccccc2)CC1 (stereo not drawn) -0.482%
O=C(CCNC(=O)c1ccc(Br)cc1)Nc1cccc(S(=O)(=O)N2CCCCC2)c1 0.625%
CCOc1ccc(N(CC(=O)NCC2CCCO2)S(=O)(=O)c2ccc(C)cc2)cc1 (stereo not drawn) 6.75%
CCn1ncc(Br)c1C(=O)Nc1cc(C)ccc1F 1.78%
CN(C(=O)CC1C(=O)NCCN1Cc1ccc(F)cc1Cl)C1CCCCC1 (stereo not drawn) -1.34%
O=C(O)c1ccccc1-c1ccccc1C(=O)Nc1ccccc1Br -0.773%
CCOC(=O)Cn1c2c(c(-c3ccccc3OC)cc1=O)CCCC2 -0.83%
CCOc1ccc(C(=O)Nc2cccc(SC)c2)cc1 -1.79%
Cc1ccc(SC(CC(=O)c2ccc(C(C)(C)C)cc2)C(=O)O)cc1 (stereo not drawn) 1.42%
COc1ccc(CCNc2nc3ccc(C)cc3n3cnnc23)cc1OC 2.61%

inhibition, active:
CN(C(=O)COC(=O)c1cc(-c2ccco2)nc2ccccc12)C1CCS(=O)(=O)C1 (stereo not drawn) 105%
COc1cc(NC(=O)c2ccc(CNc3c(N4CCCC4)c(=O)c3=O)cc2)cc(OC)c1OC 48.9%
COc1ccc(OC)c(Nc2nc3ccccc3n3cnnc23)c1 47.2%
Nc1ccc2[nH]c(=S)sc2c1 65%
COc1ccc(C(=O)OCC(=O)Nc2ccc3[nH]c(=O)[nH]c3c2)c(OC)c1OC 45.3%
Cc1c(CCC(=O)O)c(=O)oc2c(C)c(OCc3ccccc3Cl)ccc12 56.6%
COc1ccc(C(=O)Nc2cc(C)c(NC(=O)c3ccccc3OC)cn2)cc1 40%
O=C(Nc1nnc(CCc2ccccc2)s1)C1CCCO1 (stereo not drawn) 42.9%
COc1nc(N(C)C)nc(N2CC(=O)N(CCNS(=O)(=O)c3ccc(C)cc3)C2=N)n1 44%
